Assay [1] is described as follows: qHTS assay to identify small molecule antagonists of the thyroid receptor (TR) signaling pathway (AID 743065). Also: nearly all actives have a fitted effect of over 55% in size. Also: potency is read from the fitted curve at half-maximal effect. As to activity, negative = inhibition: series mostly up to about 70 µM. Put shortly: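 Antagonism measured as loss of luciferase signal in GH3 cells stably carrying a TRE-luciferase reporter, co-treated with compound and T3 (1 nM final) for 23.5 h at 37 C. Viability was read in the same well by CellTiter-Fluor.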
For orientation: In qHTS, concentration-response curves come from the screen itself.

For assay [2], the system named is thyroid hormone receptor (rat, GH3 cells). The experiment in a line: qHTS assay to identify small molecule agonists of the thyroid receptor (TR) signaling pathway (AID 743066; calls by dose curve).
The nature of assay [3]: qHTS assay to identify small molecule antagonists of the estrogen receptor alpha (ER-alpha) signaling pathway using the BG1 cell line - cell viability counter screen (AID 743081).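 Also: compound given together with 17beta-estradiol as the ER stimulus; nearly all actives have a fitted effect of over 45% in size.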 Also: potency is read from the fitted curve at half-maximal effect. As to activity change, negative = cytotoxicity: series mostly up to about 70 µM.
Assay [4] is described as follows: qHTS assay to identify aromatase inhibitors - cell viability counter screen (AID 743084).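 Also: cells stimulated with testosterone during compound exposure; nearly all actives have a fitted effect of over 55% in size.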 Also: potency is read from the fitted curve at half-maximal effect.
The target in assay [5] is Aryl hydrocarbon receptor (Homo sapiens) (UniProt P35869). The experiment in a line: qHTS assay to identify small molecule that activate the aryl hydrocarbon receptor (AhR) signaling pathway (AID 743085). Also: nearly all actives have a fitted effect of over 15% in size. Also: potency is read from the fitted curve at half-maximal effect.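 As to activation: HG2L7.5c1 human HepG2 liver cells with stably integrated DRE-driven firefly reporter; series mostly up to about 70 µM.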 Summed up: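 Steps: seed HepG2-AhR-luc cells; allow 5 h at 37C; pin-transfer test compound or vehicle; incubate 24 h at 37C; add viability dye (30 min, 37C) and read fluorescence; add luciferase substrate (30 min, RT) and read luminescence.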

Assay [6] is described as follows: qHTS assay to identify small molecule that activate the aryl hydrocarbon receptor (AhR) signaling pathway - cell viability counter screen (AID 743086). Also: nearly all actives have a fitted effect of over 45% in size. Also: potency is read from the fitted curve at half-maximal effect.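 As to viability change, negative = cytotoxic: HepG2 liver cells carrying the AhR DRE luciferase reporter; series mostly up to about 70 µM.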 Put shortly:
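Cytotoxicity counter screen: CellTiter-Fluor signal (30 min, 37 C) in 4000 HepG2 cells/well carrying the DRE-luciferase reporter, following 24 h compound exposure at 37 C.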

A short description of assay [7]: qHTS assay to identify small molecule antagonists of the peroxisome proliferator-activated receptor gamma (PPARg) signaling pathway - cell viability counter screen (AID 743194). Also: nearly all actives have a fitted effect of over 55% in size. Summed up:
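Viability was measured as CellTiter-Glo luminescence in GeneBLAzer PPARg UAS-bla HEK293H cells. These cells had been exposed 17 h at 37 C to compounds together with rosiglitazone at 50 nM final, with the beta-lactamase readout taken in the same wells.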

A short description of assay [8]: qHTS assay for small molecule agonists of the antioxidant response element (ARE) signaling pathway - cell viability counter screen (AID 743203; calls by dose curve; also: nearly all actives have a fitted effect of over 55% in size). Summed up: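 ATP content via CellTiter-Glo luminescence served as the viability measure. Cells: ARE-bla HepG2, 2,000 per well. Exposure: 16 hrs, 37C/5% CO2.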
Assay [9] is described as follows: qHTS assay for small molecule activators of the heat shock response signaling pathway - cell viability counter screen (AID 743209). Also: nearly all actives have a fitted effect of over 50% in size. Summed up: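 Compounds dissolved in DMSO were added to overnight-plated HSE-bla HeLa cells and left 5 h at 37 C. Cell viability was quantified by luminescence using CellTiter-Glo.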
Assay [10] can be described thus: qHTS assay for small molecule activators of the heat shock response signaling pathway (AID 743210; active = well fitted activation curve with a large enough effect in the signal ratio in the repeat runs, with a control signal flat, not every such curve was filed as active; the % refers to the signal ratio; also: potency is read from the fitted curve at half-maximal effect; as to activation: series mostly up to about 63 µM). Summed up:
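Compound exposure lasted 5 h at 37 C in HeLa cells carrying a heat-shock-element-driven beta-lactamase reporter. Read-out: fluorescence intensity after 2.5 h room-temperature loading with LiveBLAzer B/G FRET substrate.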

Assay [11] can be described thus: qHTS assay to identify small molecule agonists of the peroxisome proliferator-activated receptor delta (PPARd) signaling pathway - cell viability counter screen (AID 743211). Also: nearly all actives have a fitted effect of over 55% in size. Put shortly: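 Viability of GeneBLAzer PPARd UAS-bla HEK293H cells was assessed after 17 h compound incubation at 37C, using CellTiter-Glo reagent added after the reporter read and luminescence recorded 30 min later.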

A short description of assay [12]: qHTS assay to identify small molecule antagonists of the estrogen receptor alpha (ER-alpha) signaling pathway - cell viability counter screen (AID 743074; calls by dose curve;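 also: HEK293 cells carrying ER-alpha-UAS-bla reporter stimulated with 17beta-estradiol; nearly all actives have a fitted effect of over 45% in size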).
The nature of assay [13]: qHTS assay for small molecule agonists of the antioxidant response element (ARE) signaling pathway (AID 743202; active = well fitted activation curve with a large enough effect in the signal ratio in the repeat runs, not every such curve was filed as active; the % refers to the signal ratio; also: potency is read from the fitted curve at half-maximal effect). Put shortly: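 After 16 hours of compound treatment at 37 C, HepG2 cells with a stably integrated ARE-driven beta-lactamase reporter were loaded 2 hours at room temperature with LiveBLAzer B/G FRET substrate and fluorescence intensity measured.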
For another assay, the target named is Aromatase (Homo sapiens) (UniProt P11511). The experiment in a line: qHTS assay to identify aromatase inhibitors (AID 743083).
The target in assay [14] is Peroxisome proliferator-activated receptor gamma (Homo sapiens) (UniProt P37231). The experiment in a line: qHTS assay to identify small molecule agonists of the peroxisome proliferator-activated receptor gamma (PPARg) signaling pathway (AID 743094; active = well fitted activation curve with a large enough effect in the signal ratio in the repeat runs, not every such curve was filed as active; the % refers to the signal ratio). Put shortly:
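Agonism was assessed in a beta-lactamase reporter system, HEK293H cells with a stably integrated UAS-bla construct under PPARg control; the 17 h treatment at 37C preceded a 1 h room-temperature FRET substrate read.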

For assay [15] the target is unchanged. The experiment in a line: qHTS assay to identify small molecule antagonists of the peroxisome proliferator-activated receptor gamma (PPARg) signaling pathway (AID 743191; calls by dose curve; also: series mostly up to about 63 µM; nearly all actives have a fitted effect of over 30% in size). Summed up: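 Beta-lactamase reporter under UAS control in HEK293H PPARg-bla cells; compound treatment 17 h at 37C. Read-out: fluorescence intensity after 1 h room-temperature incubation with LiveBLAzer B/G FRET substrate.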

Assay [16] deals with Estrogen receptor (Homo sapiens) (UniProt P03372). The experiment in a line: qHTS assay to identify small molecule agonists of the estrogen receptor alpha (ER-alpha) signaling pathway (AID 743075; calls by dose curve;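 also: HEK293 GripTite cells with ER-alpha and UAS-driven beta-lactamase reporter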; also: potency is read from the fitted curve at half-maximal effect).
The target is the same in assay [17]. As to the kind of experiment: qHTS assay to identify small molecule agonists of the estrogen receptor alpha (ER-alpha) signaling pathway using the BG1 cell line (AID 743079). Also: nearly all actives have a fitted effect of over 20% in size. Also: potency is read from the fitted curve at half-maximal effect.
Assay [18] in a line: qHTS assay to identify small molecule antagonists of the estrogen receptor alpha (ER-alpha) signaling pathway using the BG1 cell line (AID 743080; calls by dose curve; also: series mostly up to about 70 µM; nearly all actives have a fitted effect of over 25% in size). Put shortly: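 Antagonist mode: compounds in DMSO were pinned onto BG1-Luc-4E2 cells alongside 17beta-estradiol agonist, incubated 21.5 h, and ERE-driven luciferase measured with ONE-Glo. Cytotoxicity was multiplexed using CellTiter-Fluor fluorescence.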

Assay [19] addresses Estrogen receptor (Homo sapiens) (UniProt P03372). As to the kind of experiment: qHTS assay to identify small molecule antagonists of the estrogen receptor alpha (ER-alpha) signaling pathway (AID 743069; active = well fitted curve in the direction sought with a large enough effect in the signal ratio in the repeat runs, not every such curve was filed as active; the % refers to the signal ratio; also: potency is read from the fitted curve at half-maximal effect). Put shortly: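 Antagonist mode: compounds in DMSO were co-added with 17beta-estradiol to ER-alpha-bla HEK293 cells (2% charcoal-stripped serum) and left 18 h at 37C. Reporter inhibition was measured as FRET fluorescence after 2 h LiveBLAzer substrate at room temperature.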

Several values for one entry are separate records, joined by “and”; a condition that tells them apart may be missing. Equal values may be shown once. Records with an inconclusive call do not appear. More than one record can exist for a structure, and the calls need not agree. Activity calls are given as the source filed them. Unless noted, calls follow the shape of the dose curve; as a rule, active = well fitted curve in the direction sought with a large enough effect in the repeat runs; inconclusive = weak or mixed curves; inactive = no such curve, though single readings can be large; an effect the other way counts as inactive or inconclusive.
% is scaled to controls: 0 for no effect and ±100 for the full control effect.

Sequence of Peroxisome proliferator-activated receptor gamma (Homo sapiens) (P37231 whole entry, looked up): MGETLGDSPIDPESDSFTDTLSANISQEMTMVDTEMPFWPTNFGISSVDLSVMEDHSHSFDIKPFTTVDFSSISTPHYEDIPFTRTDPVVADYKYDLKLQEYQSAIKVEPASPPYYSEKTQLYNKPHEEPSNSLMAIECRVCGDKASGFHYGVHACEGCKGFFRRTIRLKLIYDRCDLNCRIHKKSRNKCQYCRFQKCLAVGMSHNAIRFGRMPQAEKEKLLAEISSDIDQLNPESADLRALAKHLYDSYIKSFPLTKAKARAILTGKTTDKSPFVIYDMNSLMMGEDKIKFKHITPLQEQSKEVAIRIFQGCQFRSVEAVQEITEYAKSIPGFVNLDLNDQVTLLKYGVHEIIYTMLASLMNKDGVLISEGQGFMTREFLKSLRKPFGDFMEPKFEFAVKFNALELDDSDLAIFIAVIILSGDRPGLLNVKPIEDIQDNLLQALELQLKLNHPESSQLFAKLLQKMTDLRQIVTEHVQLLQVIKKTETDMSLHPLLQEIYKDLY
Sequence of Estrogen receptor (Homo sapiens) (P03372 whole entry, looked up): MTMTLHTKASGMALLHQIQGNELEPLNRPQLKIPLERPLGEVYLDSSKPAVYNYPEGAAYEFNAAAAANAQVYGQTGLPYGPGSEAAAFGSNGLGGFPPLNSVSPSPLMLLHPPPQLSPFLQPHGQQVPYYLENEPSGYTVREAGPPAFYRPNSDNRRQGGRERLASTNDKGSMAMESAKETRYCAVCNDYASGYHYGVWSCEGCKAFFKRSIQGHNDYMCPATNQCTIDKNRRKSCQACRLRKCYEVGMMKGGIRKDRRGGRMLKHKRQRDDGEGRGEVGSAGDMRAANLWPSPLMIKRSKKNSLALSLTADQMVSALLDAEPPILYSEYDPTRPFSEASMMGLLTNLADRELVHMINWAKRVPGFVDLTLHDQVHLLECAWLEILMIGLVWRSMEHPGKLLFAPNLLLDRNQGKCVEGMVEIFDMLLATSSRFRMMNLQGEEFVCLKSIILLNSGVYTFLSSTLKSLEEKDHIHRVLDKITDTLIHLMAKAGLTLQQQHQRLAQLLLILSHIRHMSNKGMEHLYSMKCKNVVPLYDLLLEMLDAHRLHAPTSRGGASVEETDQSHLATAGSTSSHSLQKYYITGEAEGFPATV
Sequence of Aromatase (Homo sapiens) (P11511 whole entry, looked up): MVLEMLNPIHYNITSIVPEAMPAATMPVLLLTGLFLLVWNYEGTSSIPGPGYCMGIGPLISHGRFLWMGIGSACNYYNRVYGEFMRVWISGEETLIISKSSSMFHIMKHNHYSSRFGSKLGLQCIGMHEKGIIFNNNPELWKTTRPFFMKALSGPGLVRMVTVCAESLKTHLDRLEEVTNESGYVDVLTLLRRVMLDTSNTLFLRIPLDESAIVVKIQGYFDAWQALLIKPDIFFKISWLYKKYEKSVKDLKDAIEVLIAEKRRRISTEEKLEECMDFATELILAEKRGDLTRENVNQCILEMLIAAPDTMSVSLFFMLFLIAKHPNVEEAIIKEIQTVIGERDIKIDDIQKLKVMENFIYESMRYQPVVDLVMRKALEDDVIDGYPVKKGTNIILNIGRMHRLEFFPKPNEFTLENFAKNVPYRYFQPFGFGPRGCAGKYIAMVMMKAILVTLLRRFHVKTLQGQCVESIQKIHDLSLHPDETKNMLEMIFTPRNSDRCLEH
Sequence of Aryl hydrocarbon receptor (Homo sapiens) (P35869 whole entry, looked up): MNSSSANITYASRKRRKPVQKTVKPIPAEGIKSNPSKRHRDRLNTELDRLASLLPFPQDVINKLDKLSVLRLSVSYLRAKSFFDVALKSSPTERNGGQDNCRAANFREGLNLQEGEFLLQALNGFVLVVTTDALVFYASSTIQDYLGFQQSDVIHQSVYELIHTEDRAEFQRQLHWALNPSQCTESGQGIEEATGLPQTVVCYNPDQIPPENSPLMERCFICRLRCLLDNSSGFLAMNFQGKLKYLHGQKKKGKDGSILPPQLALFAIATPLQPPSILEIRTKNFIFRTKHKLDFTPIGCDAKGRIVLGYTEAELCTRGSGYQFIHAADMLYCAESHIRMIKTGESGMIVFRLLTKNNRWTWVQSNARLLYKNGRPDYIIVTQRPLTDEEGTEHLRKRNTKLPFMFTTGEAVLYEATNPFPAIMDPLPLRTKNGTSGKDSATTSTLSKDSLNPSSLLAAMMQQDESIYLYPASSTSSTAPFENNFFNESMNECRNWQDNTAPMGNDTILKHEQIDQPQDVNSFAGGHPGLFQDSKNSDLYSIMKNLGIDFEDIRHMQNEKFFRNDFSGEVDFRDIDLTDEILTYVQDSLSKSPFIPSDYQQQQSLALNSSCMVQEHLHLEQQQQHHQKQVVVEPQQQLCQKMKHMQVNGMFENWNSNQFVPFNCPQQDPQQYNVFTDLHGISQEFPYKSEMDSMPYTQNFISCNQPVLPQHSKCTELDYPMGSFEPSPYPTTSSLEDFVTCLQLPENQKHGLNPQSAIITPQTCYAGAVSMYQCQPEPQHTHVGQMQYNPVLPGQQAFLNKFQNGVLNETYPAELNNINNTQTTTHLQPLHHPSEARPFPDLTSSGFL

Turning to `Cc1ccc(S(=O)(=O)Oc2ccc(N=Nc3ccc(-c4ccc(N=Nc5c(O)ccc6cc(S(=O)(=O)O)cc(S(=O)(=O)O)c56)c(C)c4)cc3C)cc2)cc1`, the Potency was 10.9 µM (active) in assay [1]; 30.8 µM (active) and 15.9 µM (active) in assay [3]; 10.9 µM (active) and 10 µM (active) in [4]; 9.73 µM (active) and 14.1 µM (active) in assay [6]. The Potency entry in [2], in assay [5], in assay [7], in assay [8], in assay [9] and in assay [10] was “inactive” in each case. Also, in assay [11], the Potency result is “inactive”.

For the compound `O=C(O)CCc1ccccc1`, the Potency result in assay [1], in assay [2], in [12], in assay [3], in [6] and in assay [7] was “inactive” in each case. Also, the Potency entry in [13], in assay [9], in assay [10] and in [11] was “inactive” in each case.

As for `COc1ccc(COC(C)=O)cc1`, the Potency entry (in assay [1]; in assay [2]; in assay [12]; in assay [3]; with Aromatase (Homo sapiens); in [4]) was “inactive” each time. In addition, the Potency result in assay [5], in [6], in [7], in assay [13], in assay [8] and in assay [9] was “inactive” in each case. For the same compound, in assay [11], the Potency entry was “inactive”. Besides, the Potency result in assay [10] is “inactive and 54.9 µM (active)”.

Take `NC(Cc1ccc(Cl)cc1)C(=O)O` (stereo not drawn): the Potency result (in [1]; in [2]; in [12]; in [3]; in the assay with Aromatase (Homo sapiens); in assay [4]) was “inactive” throughout. Also, the Potency entry in [5], in assay [6] and in assay [14] was “inactive” each time. In addition, the ratio activity, negative = inhibition in assay [15] is -10.6% [at 0.55 µM] (inactive). The figures for the activity change, negative = cytotoxicity in assay [7] and in assay [11] were 2.82% [at 0.55 µM] (inactive) and 4.79% [at 0.55 µM] (inactive), respectively. For the same compound, the viability change, negative = cytotoxic in assay [8] is 0.376% [at 0.756 µM] (inactive). Moreover, the activation in [10] is 1.36% [at 0.55 µM] (inactive).

With `CCCC(=O)c1ccccc1`, the Potency entry (in assay [1]; in [2]; in [12]; in assay [3]; with Aromatase (Homo sapiens); in [4]) was “inactive” throughout. For the same compound, the Potency result in [5], in assay [14], in assay [7], in [13], in assay [8] and in assay [9] was “inactive” each time. Further, the Potency entry in assay [10] and in assay [11] was “inactive” throughout.

As for `COC(c1ccccc1)(c1ccccc1)[C@H](Oc1nc(C)cc(C)n1)C(=O)O`, the Potency result (in [1]; in assay [2]; in assay [12]; in the assay with Aromatase (Homo sapiens); in assay [4]; in assay [5]) was “inactive” throughout. The Potency result in assay [6], in [14], in assay [15], in assay [7], in assay [13] and in assay [8] was “inactive” each time. Also, the Potency entry in assay [10] and in [11] was “inactive” in each case.

Turning to `O=C(O)c1cn(-c2ccc(F)cc2)c2cc(N3CCNCC3)c(F)cc2c1=O`, the Potency entry (in [1]; in assay [2]; in assay [12]; in assay [3]; with Aromatase (Homo sapiens); in assay [4]) was “inactive” each time. The Potency result in assay [5], in assay [6], in [14], in [7], in assay [13] and in assay [8] was “inactive” throughout. Further, the Potency result in [9], in assay [10] and in assay [11] was “inactive” throughout.

`c1ccc2cc3c(ccc4ccccc43)cc2c1`: the Potency result (in assay [1]; in assay [2]; in assay [12]; in [18]; in assay [3]; with Aromatase (Homo sapiens)) was “inactive” throughout. The Potency result in assay [4], in assay [6], in [14], in assay [7], in assay [8] and in assay [9] was “inactive” throughout. Further, the Potency entry in assay [10] and in [11] was “inactive” throughout. Also, the Potency in assay [16] was 55.1 µM [activator] (active) and inactive; in [17], 54.6 µM (active) and 48.6 µM (active); in [5] it was 4.34 µM (active) and 6.86 µM (active); in assay [13], 6.11 µM (active).

As for `O=Cc1ccc(Cl)cc1`, the Potency entry (in assay [1]; in assay [2]; in assay [12]; in assay [3]; with Aromatase (Homo sapiens); in [4]) was “inactive” in each case. Moreover, the Potency result in assay [6], in [14], in assay [7], in [13], in [8] and in assay [9] was “inactive” in each case. In addition, the Potency result in assay [10] and in assay [11] was “inactive” each time.

For the compound `Cc1occc(=O)c1OC(=O)C(C)C`, the Potency result (in assay [1]; in assay [2]; in [12]; in assay [3]; in the assay with Aromatase (Homo sapiens); in assay [4]) was “inactive” in each case. The Potency result in assay [5], in assay [6], in [7], in assay [8], in assay [9] and in assay [10] was “inactive” throughout. Moreover, the Potency result in assay [11] is “inactive”.

As for `CCOc1ccccc1C(N)=O`, the Potency result in assay [2], in [19], in assay [12], in assay [16], in assay [17] and in assay [18] was “inactive” throughout. The Potency entry (in assay [3]; in the assay with Aromatase (Homo sapiens); in [4]; in assay [5]; in assay [6]; in assay [14]) was “inactive” each time. Moreover, the Potency entry in assay [15], in [7], in [13], in [8], in assay [9] and in assay [10] was “inactive” in each case. Also, the Potency entry in assay [11] was “inactive”.

Consider `CC(=O)OCCOCCOCCOC(C)=O`, for which the Potency result in assay [2], in [19], in assay [12], in [16], in assay [17] and in assay [18] was “inactive” each time. The Potency result (in [3]; with Aromatase (Homo sapiens); in assay [4]; in assay [5]; in [6]; in assay [14]) was “inactive” in each case. The Potency entry in [7], in [13], in assay [8], in assay [9], in assay [10] and in assay [11] was “inactive” in each case.

Regarding `CC(C)(c1ccccc1)c1ccc(Nc2ccc(C(C)(C)c3ccccc3)cc2)cc1`, the Potency entry (in [2]; in assay [16]; in [17]; in assay [18]; in assay [3]; with Aromatase (Homo sapiens)) was “inactive” each time. Further, the Potency result in assay [4], in [5], in assay [6], in assay [7], in assay [8] and in assay [9] was “inactive” each time. The Potency entry in assay [11] is “inactive”. The Potency in [19] was 61.7 µM [cytotoxic] (active).

For the origin of these results see PubChem BioAssay (Tox21).
